Sm TGR block: qHTS Assay for the Inhibitors of Schistosoma Mansoni Peroxiredoxins. Schistosoma mansoni thioredoxin glutathione reductase (TGR), Q962Y6. purified TGR, DTNB reduction, TNB absorbance 405 nm. Potency, µM (top dose mostly 114 µM), for inactives: at the top dose activity change, negative = inhibition, actives largely listed as inhibitors. 360,000 compounds, 3% hits. AID 485364, 2010; note: potency is the fitted concentration of half-maximal effect; % is set by controls: 0 for no effect and ±100 for the full control effect; nearly all actives have a fitted effect of over 60% in size
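TGR 20 nM + NADPH 100 uM (dispensed conc.), cpd preinc 15 min RT; start with NADPH (500 uM addition) then DTNB (15 mM addition). Kinetic TNB absorbance, 405 nm filter. Four-parameter Hill fit across titration.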
Tb PYK inh: qHTS of Trypanosoma Brucei Inhibitors; AID 624173, 2012; Potency, µM (highest dose often 76.8 µM), without a hit: at the highest dose activity, negative = inhibition, actives largely listed as inhibitors; 410,000 compounds, 0.12% hits; pyruvate kinase (Trypanosoma brucei), Q57TT1; TbPYK enzyme, Kinase-Glo Plus ATP luminescence, 45 min; note: potency is the fitted concentration of half-maximal effect; % is set by controls: 0 for no effect and ±100 for the full control effect; nearly all actives have a fitted effect of over 50% in size
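In this concentration-response screen, enzyme-free wells defined baseline while DMSO plates tracked drift. Each reaction combined TbPYK, substrate, compound and 130 uM ADP for 45 min at room temperature. Kinase-Glo Plus luminescence gave the signal.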
CHX counter: Cycloheximide Counterscreen for Small Molecule Inhibitors of Shiga Toxin | cell reporter, cycloheximide protein synthesis inhibition counterscreen | max response, % | 300,000 compounds, 12% hits | AID 2314, 2010; in the data active = max response mostly above about 13%, no sharp cut-off; inactive = mostly below about 14%; note: read at 38.3 µM for the half of the compounds with a filed dose; 0% is about no effect
Shiga toxin inh: A qHTS for Small Molecule Inhibitors of Shiga Toxin. Vero cells, Shiga toxin protein synthesis inhibition reporter. inhibition, % at 38.7 µM. 290,000 compounds, 9.2% hits. AID 2315, 2010; in the data active = inhibition mostly above about 28%, no sharp cut-off; inactive = mostly below about 43%; note: 0% is about no effect
FBPA Giardia inh: qHTS Assay for Inhibitors of Fructose-1,6-bisphosphate Aldolase from Giardia Lamblia; 290,000 compounds, 0.71% hits; A8B2U2; purified Giardia FBPA; AID 2451, 2010; Potency, µM (series often up to 59.6 µM), for the others: at the highest dose activity, negative = inhibition, most hits filed as inhibitors; note: potency is the fitted concentration of half-maximal effect; % is set by controls: 0 for no effect and ±100 for the full control effect; nearly all actives have a fitted effect of over 55% in size
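40 nM FBPA preincubated 10 min at RT with compound (up to 57.5 uM final), then substrate plus GAPDH/TPI/NAD/arsenate coupling and diaphorase/resazurin added. Fluorescence read after 20 min at RT, 525/598 nm.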
LmPK inhibitor: qHTS Assay for Inhibitors of Leishmania Mexicana Pyruvate Kinase (LmPK). Q27686. purified LmPK, Kinase-Glo ATP luminescence, 1 h. Potency, µM (top dose mostly 57.5 µM), for the others: top-dose activity change, negative = inhibition, most hits filed as inhibitors. 290,000 compounds, 0.37% hits. AID 1721, 2009; note: potency is the fitted concentration of half-maximal effect; % is set by controls: 0 for no effect and ±100 for the full control effect
Target sequence (Q27686 whole entry, looked up): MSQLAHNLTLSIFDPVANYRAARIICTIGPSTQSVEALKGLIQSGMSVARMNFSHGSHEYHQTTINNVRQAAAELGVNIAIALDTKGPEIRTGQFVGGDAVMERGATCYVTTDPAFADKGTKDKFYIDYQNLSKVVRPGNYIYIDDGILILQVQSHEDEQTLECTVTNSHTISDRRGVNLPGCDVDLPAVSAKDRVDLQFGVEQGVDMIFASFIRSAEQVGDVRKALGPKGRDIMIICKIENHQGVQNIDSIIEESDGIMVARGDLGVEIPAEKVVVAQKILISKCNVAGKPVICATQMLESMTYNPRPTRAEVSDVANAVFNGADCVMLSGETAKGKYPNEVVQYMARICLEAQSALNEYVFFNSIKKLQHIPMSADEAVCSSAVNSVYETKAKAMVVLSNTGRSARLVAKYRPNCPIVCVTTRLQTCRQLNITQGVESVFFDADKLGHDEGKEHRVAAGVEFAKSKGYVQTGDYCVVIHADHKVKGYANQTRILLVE
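Screened at intermediate enzyme activity to detect both inhibitors and activators: LmPK at 0.1 nM, with a 0.5 nM enzyme column as activation reference. PEP 0.5 mM, ADP 0.1 mM; ATP detected by luminescence after 1 h.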
Starred values were filed as active, the others as inactive; ? = inconclusive; . = no result given; [ ] = another dose, or the depositor's remark. The entries come from a sample that favours hits as a whole. Unless noted, calls come from the whole dose curve; as a rule, active = well fitted curve in the direction sought with a large enough effect; inconclusive = small, poorly fitted or top-dose-only effect, or another doubt; inactive = no such curve, though single readings can be large; an effect the other way counts as inactive or inconclusive.

SMILES | Sm TGR block | Tb PYK inh | CHX counter | Shiga toxin inh | FBPA Giardia inh | LmPK inhibitor
COc1ccc(-c2nnc(NC(=O)c3ccc(S(=O)(=O)N4CCCc5ccccc54)cc3)o2)cc1 | 7% | -6% | 1 | -1 | 28% | 0%
O=c1[nH]c(=O)n(C2CCCCC2)c(O)c1C1=Nc2ccccc2SC(c2ccccc2)C1 (stereo not drawn) | -2% | -12% | . | . | . | .
O=C(Cc1ccccc1)NC(Oc1ccccc1Cl)C(Cl)(Cl)Cl (stereo not drawn) | 32µM* | -5% | 5 | -1 | 0% | -3%
COc1ccccc1C(=O)Nc1ccc(-c2nnn(CC(=O)N3CCN(C(=O)c4ccco4)CC3)n2)cc1 | -2% | 1% | 28* | 29 | 14% | 4%
Cc1ccsc1/C=N/n1c(-c2ccco2)n[nH]c1=S | 31% | 13% | 2 | 35 | . | -24%
CC(=O)Nc1cccc(-c2cn3ccc(C)cc3n2)c1 | 18% | -3% | 44* | 89* | -21% | ?
O=C(C1CCC(C(=O)N2CCc3ccccc32)CC1)N1CCc2ccccc21 (stereo not drawn) | -6% | -8% | -2 | 1 | 0% | -2%
O=C(CSc1nnc(NC(=O)c2ccccc2F)s1)Nc1ccccc1F | 2% | 3% | 35* | 70* | 3% | -11%
c1ccc(COc2ccc(CNn3cnnc3)cc2)cc1 | 7% | 4% | 26* | 65* | -4% | -9%
CCOc1ccc(C2C(=O)N(C3CCCCCC3)CC(=O)N2CCc2ccc(Cl)cc2)cc1OC (stereo not drawn) | 2% | 1% | . | . | . | .
Brc1ccc(-c2nn3c(-c4ccccn4)nnc3s2)o1 | ? | -2% | 14* | 25 | ? | 5%
CS(=O)(=O)Nc1cccc(-c2cncnc2NCc2ccccc2)c1 | . | . | . | . | 6% | .
CN1/C(=C\C(=O)c2cccnc2)C(C)(C)c2ccccc21 | -6% | -3% | 15* | 24 | -5% | -1%
Cc1ccc(NC(=O)c2ccc(NC(=O)N3CCSc4nc(C)cc(C)c43)cc2)c(Cl)c1 | -2% | 6%[15.4 µM] | . | . | . | .
Cc1ccccc1-c1nc2sc3c(c2c(=O)o1)CCC3 | 1% | -8% | -2 | 3 | 0% | -27%
Cc1ccc2c(c1)c(=O)c(S(=O)(=O)c1ccc(C)c(C)c1)cn2CC(=O)Nc1ccccc1 | 1% | -3% | . | . | . | .
O=C(CSC1=Nc2ccccc2N=C(c2ccc(F)cc2)C1)Nc1cccc(C(F)(F)F)c1 | -5% | -1% | . | . | . | .
COCCNC(=O)Nc1cc(C(=O)NCc2ccc(C(C)C)cc2)ccc1N1CCCC1 | 4% | 1% | . | . | . | .
Cc1cccc(C)c1NC(=O)CNC(=O)C1CCCN(C(=O)c2ccc(Cl)cc2)C1 (stereo not drawn) | -5% | -2% | . | . | . | .
O=C(c1cc2c(s1)-c1ccccc1S(=O)(=O)C2)N1CCN(Cc2ccccc2)CC1 | -8% | 1% | -3 | -8 | -15% | 15%
O=[N+]([O-])c1ccccc1-c1nc(-c2ccc(Br)o2)no1 | -16% | -11% | 30* | 88* | 0% | 2%
COc1ccccc1CNC(=O)CSc1ncc(S(=O)(=O)c2ccc(C)c(Cl)c2)c(=O)[nH]1 | -1% | 2% | . | . | . | .
CCC(=O)Nc1ccc(N2CCN(CC)CC2)c(Cl)c1 | 50% | 2% | 12 | -14 | . | 4%
CNC(=O)Oc1cccc(-c2cn3cc(Cl)ccc3n2)c1 | 2% | -23% | 11 | -13 | -16% | 14µM*
Cc1ccc(NCc2ccc(C)s2)cc1 | 3% | . | 37* | 66* | 8% | -4%
COC(=O)c1sc(-c2ccc(C(C)(C)C)cc2)cc1NC(=O)CSCC(=O)O | -10% | -2% | 15* | 94 | 17% | 2%
Cc1cccc(-n2cnc(C(=O)NC3CCCCCC3)c2)n1 | -28% | -5% | 60* | 76* | -4% | -9%
Cc1cc(C)c2c(=O)n(CC(=O)Nc3cccc(Cl)c3C)sc2n1 | -36% | ? | 7 | -12 | -12% | ?
